Where “and” joins values, the source holds several entries; their conditions need not be identical. Identical values can stand only once. Inconclusive results are not listed. Some structures have more than one record in an assay (separate samples or runs), and their calls can disagree. Calls of active or inactive are those of the source. Calls come from the whole dose curve; as a rule, active = well fitted curve in the direction sought with a large enough effect; inconclusive = small, poorly fitted or top-dose-only effect, or another doubt; inactive = no such curve, though single readings can be large; an effect the other way counts as inactive or inconclusive.
Legend:
[1] = molecular target: Glutathione peroxidase 1 (Homo sapiens) (UniProt P07203); assay: Primary qHTS Assay for Inhibitors of Recombinant Selenoprotein Glutathione Peroxidase 1 (GPX1) (AID 1845191); note: nearly all actives have a fitted effect of over 65% in size
Sequence of Glutathione peroxidase 1 (Homo sapiens) (P07203 whole entry, looked up): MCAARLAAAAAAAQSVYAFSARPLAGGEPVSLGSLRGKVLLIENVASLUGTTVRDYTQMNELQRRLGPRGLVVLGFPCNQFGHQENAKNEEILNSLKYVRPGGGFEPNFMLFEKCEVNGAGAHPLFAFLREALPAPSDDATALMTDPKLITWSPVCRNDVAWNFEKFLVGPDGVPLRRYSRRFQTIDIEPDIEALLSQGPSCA
Outline: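 10 nM GPX1 + cpd, 30 min RT; start w/ 1 mM GSH, 0.5 mM cumene hydroperoxide, 0.5 mM NADPH, 100 nM GR, 0.01% BSA; buffer 50 mM Tris-HCl pH 7.5, 2 mM EDTA, 150 mM NaCl; Fl 340/450, 0 & 15 min.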

[2] = molecular target: Phospholipid hydroperoxide glutathione peroxidase GPX4 (Homo sapiens) (UniProt P36969); assay: Primary qHTS Assay for Inhibitors of Recombinant Selenoprotein Glutathione Peroxidase 4 (GPX4) (AID 1845192); note: nearly all actives have a fitted effect of over 65% in size; note: potency is the fitted concentration of half-maximal effect
Sequence of Phospholipid hydroperoxide glutathione peroxidase GPX4 (Homo sapiens) (P36969 whole entry, looked up): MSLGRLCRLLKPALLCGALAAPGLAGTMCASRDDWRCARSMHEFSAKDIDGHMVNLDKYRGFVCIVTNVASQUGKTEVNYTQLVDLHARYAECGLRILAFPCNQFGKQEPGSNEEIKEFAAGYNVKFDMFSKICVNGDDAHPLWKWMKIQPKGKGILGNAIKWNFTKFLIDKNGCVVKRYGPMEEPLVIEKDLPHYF
Outline: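 NADPH consumption, followed by fluorescence at 340/450 nm between 0 and 15 min, reports GPX4 activity via coupled glutathione reductase (100 nM). Enzyme 200 nM was pre-exposed to compound 30 min; 0.5 mM cumene hydroperoxide and 1 mM GSH served as substrates.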

[3] = molecular target: Luciferin 4-monooxygenase (Photinus pyralis) (UniProt P08659); assay: Primary firefly luciferase (FLuc) qHTS assay for identification of artifact compounds. (AID 1845220); note: nearly all actives have a fitted effect of over 60% in size
Outline: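 Compounds sat 15 min at room temperature with 10 uM luciferin and 10 uM ATP (pH 7.6 Tris acetate). Firefly luciferase (10 nM final) was then added, and luminescence was read 5 min later. Data normalized to no-enzyme and DMSO controls were Hill-fitted.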

[4] = Primary fluorescence-based thiol-reactive (MSTI) qHTS assay for identification of artifact compounds. (AID 1845221); note: nearly all actives have a fitted effect of over 65% in size; note: potency is the fitted concentration of half-maximal effect
Outline: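 qHTS titration of compound; 4 uM MSTI, PBS pH 7.4, 2% DMSO; 1 h RT, dark; fluorescence 525/598 nm; normalized to Acetyl-MSTI and MSTI; 4-parameter Hill fit.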

[5] = tested on: Nanoluciferase (engineered Oplophorus gracilirostris luciferase); assay: Primary Nanoluciferase (NLuc) qHTS assay for identification of artifact compounds. (AID 1845222); note: series mostly up to about 54 µM
Outline: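 Luminescence from secreted NLuc (filtered, 1:55-diluted S16 cell medium) read 5 min after Nano-Glo substrate; compounds preincubated 15 min, RT. Hill fits of inhibition normalized to DMSO and no-enzyme.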

[6] = Primary redox qHTS assay for identification of artifact compounds. (AID 1845223)
Outline: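 Amplex Red (25 uM) and HRP (250 mU/mL) in HBSS, with compounds for 15 min, then 250 uM DTT for 30 min, room temperature, dark. Fluorescence 525/598 nm read; normalized to DMSO and 10 uM DA3003; Hill fit.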

Measured: Potency

O=C(NCCN1CCC(n2c(=O)[nH]c3ccccc32)CC1)c1cc2cc(F)ccc2[nH]1
inactive: all assays above

CCC(CC)(NC(=O)C(C)C)C(=O)N[C@@H](CCCN=C(N)N)C(=O)NC1(C(=O)NC(c2ccc(F)cc2)c2ccc(F)cc2)CCCC1
inactive: all assays above

C=C1C(=O)O[C@@H]2[C@H]1CC[C@H](C)[C@]1(CCC(=O)O1)C2(C)O (some centres undefined)
inactive: all assays above

CNc1nc(NCc2ccc(NS(C)(=O)=O)cc2Cl)cc(-c2ccccn2)n1
inactive: all assays above

CC(C)c1ccc(NC(=O)c2cccs2)c(-c2nc3ccccc3[nH]c2=O)c1
inactive: all assays above

CCC(=O)N1CCOc2c(cc(-c3ccc(OC)c(OC)c3)cc2OC[C@H]2CCCN(C)C2)C1
inactive: all assays above

Cc1cc(C(=O)Cn2cc(C#N)ccc2=O)c(C)n1Cc1ccccc1
inactive: all assays above

CN1c2c(nc(N)[nH]c2=O)NC[C@@H]1CNc1ccc(C(=O)N[C@@H](CCC(=O)O)C(=O)O)cc1
inactive and 1.24 µM (active): [2]
inactive: all other assays above

C=C1C(=O)O[C@@H]2C=C(COC(C)=O)CC/C=C(\CO)CC[C@@H]12
inactive: all assays above

Cc1ccccc1C(C(=O)NC1CCCCC1)N(C(=O)Cn1cnc2ccccc21)c1cccc(F)c1 (centres undefined)
inactive: all assays above

Cc1ccc(-c2ncccn2)c(C(=O)N2C[C@H](COc3ccc(F)cn3)CC[C@H]2C)c1
inactive: all assays above

C=C1CC[C@H]2C(=C)CC[C@H]3C(=C)C(=O)O[C@@H]3[C@@H]12
inactive: all assays above

O=C(NCCCN1CCC2(CC1)OCc1ccccc12)[C@H]1CCCN1Cc1ccccc1
inactive: all assays above

CCOC(=O)CCNc1cc(N2CCc3ccccc3CC2)nc(-c2cccnc2)n1
inactive: all assays above

COc1c(CCC(=O)O)cccc1O[C@@H]1O[C@H](CO)[C@@H](O)[C@H](O)[C@H]1O
active: [4] 13.1 µM
inactive: all other assays above

O=C(Nc1cccnn1)N1CCN(c2nccc(-c3ccc(F)c(F)c3)n2)CC1
inactive: all assays above

CN(C)c1ccnc2sc3c(=O)n(N4CCCCCC4)cnc3c12
inactive: all assays above

CC(C)(CO)c1cc2cc(NC(=O)C3(c4ccc5c(c4)OC(F)(F)O5)CC3)c(F)cc2n1CC(O)CO (centres undefined)
inactive: all assays above

Cc1ccc(S(=O)(=O)N2CCC[C@H]2c2ccc(F)cc2)cc1
inactive: all assays above

N#Cc1ccc(COC[C@H]2O[C@@H](n3c(NCc4ccc(Cl)c(Cl)c4)nc4c(N)ncnc43)[C@H](O)[C@@H]2O)cc1
inactive: all assays above

O=C(Nc1ccc(C(F)(F)F)cn1)N1CCN(c2ncccc2C(F)(F)F)CC1
inactive: all assays above

Nc1nc(Cl)nc2c1ncn2C1OC(CO)C(O)C1F (centres undefined)
inactive: all assays above

COC(=O)c1ccc(N2CCN(C)CC2)c(NC(=O)c2cccc(OC)c2)c1
inactive: all assays above

N#CC(CCCN1CCC(O)(c2ccc(Cl)cc2)CC1)(c1ccccc1)c1ccccc1
inactive: all assays above

Source: PubChem BioAssay (NCATS)
